# From the supplement of paper PMC4022240
# ± gives the standard deviation.
# T1: HaloTag-ATRX ADD domain (163-292)
# T1 chain: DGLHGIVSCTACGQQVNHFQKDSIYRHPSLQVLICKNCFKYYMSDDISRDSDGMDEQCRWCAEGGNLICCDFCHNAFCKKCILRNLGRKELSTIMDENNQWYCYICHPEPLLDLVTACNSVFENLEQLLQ
# Columns and labels:
# Assay in all cases: peptide microarray binding signal (635 nm), min-max normalized on array (fraction of array maximum); higher = stronger binding
# Conditions in all cases: peptide region: H3 11-23
# [1] = target: T1, HaloTag-ATRX ADD domain (163-292)
# Procedure, shortened: (§1)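 An Axon GenePix 4000B scanned the arrays at 635 nm for signal and at 532 nm to catch misprints. Those arrays held histone 13-mer peptide–cellulose conjugates printed in triplicate on nitrocellulose with a Cy3 tracer, blocked overnight at 4°C and probed for 1 h at 4°C with biotin-labelled HaloTag reader fusions (10 nM to 1 μM) plus streptavidin-Alexa Fluor 647 or with rabbit histone antibodies (1:10,000 to 1:2,000) plus anti-rabbit Alexa 647. Each binding signal is a triplicate-spot mean intensity, scaled min-max within its library.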
# [2] = target: HaloTag-ING2 PHD (mouse Ing2 200-280)
# Procedure, shortened: as §1
# [3] = target: anti-H3K4me3 antibody ab8580
# Procedure, shortened: as §1
# [4] = target: anti-H3K9me3 antibody ab8898
# Procedure, shortened: as §1
# [5] = peptide modifications: H3K14me1 H3R17me1, binder concentration: 1:2,000 dilution
# [6] = peptide modifications: H3K14me1 H3R17me1, binder concentration: 1:10,000 dilution
# [7] = peptide modifications: H3K14me1 H3R17cit, binder concentration: 1:2,000 dilution
# [8] = peptide modifications: H3K14me1 H3R17cit, binder concentration: 1:10,000 dilution
# [9] = peptide modifications: H3K14me2 H3K18me1, binder concentration: 1:2,000 dilution
# [10] = peptide modifications: H3K14me2 H3K18me1, binder concentration: 1:10,000 dilution
# [11] = peptide modifications: H3K14me2 H3K18ac, binder concentration: 1:2,000 dilution
# [12] = peptide modifications: H3K14me2 H3K18ac, binder concentration: 1:10,000 dilution
# [13] = peptide modifications: H3K14me3, binder concentration: 1:2,000 dilution
# [14] = peptide modifications: H3K14me3, binder concentration: 1:10,000 dilution
# [15] = peptide modifications: H3K14me2 H3R17cit, binder concentration: 1:2,000 dilution
# [16] = peptide modifications: H3K14me2 H3R17cit, binder concentration: 1:10,000 dilution
# [17] = peptide modifications: H3K14me2, binder concentration: 1:2,000 dilution
# [18] = peptide modifications: H3K14me2, binder concentration: 1:10,000 dilution
# [19] = peptide modifications: H3K14me1 H3K18me1, binder concentration: 1:2,000 dilution
# [20] = peptide modifications: H3K14me1 H3K18me1, binder concentration: 1:10,000 dilution
# [21] = peptide modifications: H3K14me2 H3R17me2a, binder concentration: 1:2,000 dilution
# [22] = peptide modifications: H3K14me2 H3R17me2a, binder concentration: 1:10,000 dilution
# [23] = peptide modifications: H3K14me3 H3K18me2, binder concentration: 1:2,000 dilution
# [24] = peptide modifications: H3K14me3 H3K18me2, binder concentration: 1:10,000 dilution
binder,measurement,setting,value
TGGKAPRKQLATK [H3 11-23 T G G Kme A P Rme K Q L A T K],peptide microarray binding signal,"[1]; peptide modifications: H3K14me1 H3R17me1, binder concentration: 50 nM",0.0069 ± 0.00032
same,peptide microarray binding signal,"[1]; peptide modifications: H3K14me1 H3R17me1, binder concentration: 500 nM",0.0148 ± 0.001
same,peptide microarray binding signal,"[2]; peptide modifications: H3K14me1 H3R17me1, binder concentration: 10 nM",0.00674 ± 0.00033
same,peptide microarray binding signal,"[2]; peptide modifications: H3K14me1 H3R17me1, binder concentration: 100 nM",0.0121 ± 0.00053
same,peptide microarray binding signal,[3]; [5],0.00587 ± 0.0018
same,peptide microarray binding signal,[3]; [6],0.0114 ± 0.0068
same,peptide microarray binding signal,[4]; [5],0.0084 ± 0.0022
same,peptide microarray binding signal,[4]; [6],0.00427 ± 0.0008
TGGKAPRKQLATK [H3 11-23 T G G Kme A P Rcit K Q L A T K],peptide microarray binding signal,"[1]; peptide modifications: H3K14me1 H3R17cit, binder concentration: 50 nM",0.00351 ± 0.00027
same,peptide microarray binding signal,"[1]; peptide modifications: H3K14me1 H3R17cit, binder concentration: 500 nM",0.0134 ± 0.00059
same,peptide microarray binding signal,"[2]; peptide modifications: H3K14me1 H3R17cit, binder concentration: 10 nM",0.0121 ± 0.0023
same,peptide microarray binding signal,"[2]; peptide modifications: H3K14me1 H3R17cit, binder concentration: 100 nM",0.0268 ± 0.0021
same,peptide microarray binding signal,[3]; [7],0.00151 ± 0.00025
same,peptide microarray binding signal,[3]; [8],0.00223 ± 0.00013
same,peptide microarray binding signal,[4]; [7],0.00267 ± 0.00024
same,peptide microarray binding signal,[4]; [8],0.00271 ± 0.00023
TGGKAPRKQLATK [H3 11-23 T G G Kme2 A P R Kme Q L A T K],peptide microarray binding signal,"[1]; peptide modifications: H3K14me2 H3K18me1, binder concentration: 50 nM",0.00752 ± 0.0013
same,peptide microarray binding signal,"[1]; peptide modifications: H3K14me2 H3K18me1, binder concentration: 500 nM",0.0129 ± 0.00084
same,peptide microarray binding signal,"[2]; peptide modifications: H3K14me2 H3K18me1, binder concentration: 10 nM",0.013 ± 0.0021
same,peptide microarray binding signal,"[2]; peptide modifications: H3K14me2 H3K18me1, binder concentration: 100 nM",0.0405 ± 0.012
same,peptide microarray binding signal,[3]; [9],0.0136 ± 0.0009
same,peptide microarray binding signal,[3]; [10],0.00964 ± 0.0012
same,peptide microarray binding signal,[4]; [9],0.00565 ± 0.00074
same,peptide microarray binding signal,[4]; [10],0.0045 ± 0.00053
TGGKAPRKQLATK [H3 11-23 T G G Kme2 A P R Kac Q L A T K],peptide microarray binding signal,"[1]; peptide modifications: H3K14me2 H3K18ac, binder concentration: 50 nM",0.00868 ± 0.00034
same,peptide microarray binding signal,"[1]; peptide modifications: H3K14me2 H3K18ac, binder concentration: 500 nM",0.0165 ± 0.0015
same,peptide microarray binding signal,"[2]; peptide modifications: H3K14me2 H3K18ac, binder concentration: 10 nM",0.0173 ± 0.003
same,peptide microarray binding signal,"[2]; peptide modifications: H3K14me2 H3K18ac, binder concentration: 100 nM",0.0242 ± 0.0017
same,peptide microarray binding signal,[3]; [11],0.0129 ± 0.0016
same,peptide microarray binding signal,[3]; [12],0.0111 ± 0.00098
same,peptide microarray binding signal,[4]; [11],0.00806 ± 0.00086
same,peptide microarray binding signal,[4]; [12],0.00496 ± 0.00013
TGGKAPRKQLATK [H3 11-23 T G G Kme3 A P R K Q L A T K],peptide microarray binding signal,"[1]; peptide modifications: H3K14me3, binder concentration: 50 nM",0.00567 ± 0.0004
same,peptide microarray binding signal,"[1]; peptide modifications: H3K14me3, binder concentration: 500 nM",0.017 ± 0.0053
same,peptide microarray binding signal,"[2]; peptide modifications: H3K14me3, binder concentration: 10 nM",0.0115 ± 0.0029
same,peptide microarray binding signal,"[2]; peptide modifications: H3K14me3, binder concentration: 100 nM",0.0106 ± 0.0035
same,peptide microarray binding signal,[3]; [13],0.0134 ± 0.0088
same,peptide microarray binding signal,[3]; [14],0.0221 ± 0.0092
same,peptide microarray binding signal,[4]; [13],0.062 ± 0.022
same,peptide microarray binding signal,[4]; [14],0.0336 ± 0.0081
TGGKAPRKQLATK [H3 11-23 T G G Kme2 A P Rcit K Q L A T K],peptide microarray binding signal,"[1]; peptide modifications: H3K14me2 H3R17cit, binder concentration: 50 nM",0.00455 ± 0.00063
same,peptide microarray binding signal,"[1]; peptide modifications: H3K14me2 H3R17cit, binder concentration: 500 nM",0.0129 ± 0.0034
same,peptide microarray binding signal,"[2]; peptide modifications: H3K14me2 H3R17cit, binder concentration: 10 nM",0.0106 ± 0.0018
same,peptide microarray binding signal,"[2]; peptide modifications: H3K14me2 H3R17cit, binder concentration: 100 nM",0.0185 ± 0.002
same,peptide microarray binding signal,[3]; [15],0.00051 ± 4e-05
same,peptide microarray binding signal,[3]; [16],0.0016 ± 4.6e-05
same,peptide microarray binding signal,[4]; [15],0.00488 ± 0.0014
same,peptide microarray binding signal,[4]; [16],0.00398 ± 0.00058
TGGKAPRKQLATK [H3 11-23 T G G Kme2 A P R K Q L A T K],peptide microarray binding signal,"[1]; peptide modifications: H3K14me2, binder concentration: 50 nM",0.00614 ± 7.5e-05
same,peptide microarray binding signal,"[1]; peptide modifications: H3K14me2, binder concentration: 500 nM",0.0148 ± 0.0014
same,peptide microarray binding signal,"[2]; peptide modifications: H3K14me2, binder concentration: 10 nM",0.00806 ± 0.00059
same,peptide microarray binding signal,"[2]; peptide modifications: H3K14me2, binder concentration: 100 nM",0.00928 ± 0.002
same,peptide microarray binding signal,[3]; [17],0.00381 ± 0.00026
same,peptide microarray binding signal,[3]; [18],0.00331 ± 0.00013
same,peptide microarray binding signal,[4]; [17],0.00619 ± 0.00091
same,peptide microarray binding signal,[4]; [18],0.00548 ± 0.0005
TGGKAPRKQLATK [H3 11-23 T G G Kme A P R Kme Q L A T K],peptide microarray binding signal,"[1]; peptide modifications: H3K14me1 H3K18me1, binder concentration: 50 nM",0.00561 ± 0.00015
same,peptide microarray binding signal,"[1]; peptide modifications: H3K14me1 H3K18me1, binder concentration: 500 nM",0.00886 ± 0.00086
same,peptide microarray binding signal,"[2]; peptide modifications: H3K14me1 H3K18me1, binder concentration: 10 nM",0.0118 ± 0.0022
same,peptide microarray binding signal,"[2]; peptide modifications: H3K14me1 H3K18me1, binder concentration: 100 nM",0.0213 ± 0.0055
same,peptide microarray binding signal,[3]; [19],0.00619 ± 0.0022
same,peptide microarray binding signal,[3]; [20],0.00611 ± 0.00051
same,peptide microarray binding signal,[4]; [19],0.00311 ± 0.00053
same,peptide microarray binding signal,[4]; [20],0.00213 ± 5.2e-05
TGGKAPRKQLATK [H3 11-23 T G G Kme2 A P Rme2a K Q L A T K],peptide microarray binding signal,"[1]; peptide modifications: H3K14me2 H3R17me2a, binder concentration: 50 nM",0.00561 ± 0.00083
same,peptide microarray binding signal,"[1]; peptide modifications: H3K14me2 H3R17me2a, binder concentration: 500 nM",0.00867 ± 0.00039
same,peptide microarray binding signal,"[2]; peptide modifications: H3K14me2 H3R17me2a, binder concentration: 10 nM",0.00686 ± 0.00028
same,peptide microarray binding signal,"[2]; peptide modifications: H3K14me2 H3R17me2a, binder concentration: 100 nM",0.00893 ± 0.00059
same,peptide microarray binding signal,[3]; [21],0.00351 ± 0.00056
same,peptide microarray binding signal,[3]; [22],0.00434 ± 0.00045
same,peptide microarray binding signal,[4]; [21],0.00379 ± 0.00076
same,peptide microarray binding signal,[4]; [22],0.00306 ± 0.00024
TGGKAPRKQLATK [H3 11-23 T G G Kme3 A P R Kme2 Q L A T K],peptide microarray binding signal,"[1]; peptide modifications: H3K14me3 H3K18me2, binder concentration: 50 nM",0.0154 ± 0.00095
same,peptide microarray binding signal,"[1]; peptide modifications: H3K14me3 H3K18me2, binder concentration: 500 nM",0.00933 ± 0.00068
same,peptide microarray binding signal,"[2]; peptide modifications: H3K14me3 H3K18me2, binder concentration: 10 nM",0.0107 ± 0.0026
same,peptide microarray binding signal,"[2]; peptide modifications: H3K14me3 H3K18me2, binder concentration: 100 nM",0.0194 ± 0.008
same,peptide microarray binding signal,[3]; [23],0.0408 ± 0.02
same,peptide microarray binding signal,[3]; [24],0.0276 ± 0.0038
same,peptide microarray binding signal,[4]; [23],0.0775 ± 0.0048
same,peptide microarray binding signal,[4]; [24],0.0328 ± 0.0026
